Compound activity (PubChem BioAssay)
Only some compounds are listed: those with a hit (about 19% of all), similar ones and a draw of the others.
TDP1 cell CPT: growth inhibition of DT40 Tdp1-/-;hTDP1 cells with camptothecin (screen for TDP1 inhibitors); AID 686979; chicken DT40 Tdp1-/-;hTDP1 cells + 20 nM CPT, ATP luminescence, 48 h; 420,000 compounds, 12% hits; Potency, µM (series often up to 46.2 µM), without a hit: top-dose activity change, negative = growth inhibition, usual class: inhibitors; further: potency means the concentration at half of the fitted maximal effect; nearly all actives have a fitted effect of over 55% in size
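Chicken DT40 Tdp1-/- cells complemented with human TDP1, 400 cells/well, exposed to compounds plus 20 nM camptothecin for at least 48 h at 37 C; viability read as ATP content by CellTiter-Glo luminescence.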
TDP1 cell noCPT: qHTS for Inhibitors of human tyrosyl-DNA phosphodiesterase 1 (TDP1): qHTS in cells in absence of CPT; DT40 Tdp1-/- hTDP1 cells, no CPT, ATP luminescence, 48 h; Potency, µM (titrated, usually from 46.2 µM), for inactives: at the highest dose activity change, negative = growth inhibition, usual class: inhibitors; 420,000 compounds, 15% hits; AID 686978, 2013; further: potency means the concentration at half of the fitted maximal effect; nearly all actives have a fitted effect of over 55% in size
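Readout: luminescence from CellTiter-Glo after 30 min in the dark at RT. Cells: DT40 Tdp1-/- with stable hTDP1, 400/well. Exposure: compounds alone, ≥48 hr, 37 °C.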
IL-1B inflam inh: inhibitors of inflammasome signaling (IL-1 beta secretion); THP-1 LPS/ATP IL-1B secretion, AlphaLISA, 16 h; stronger effect = lower value; activity change, % at 57.5 µM; 360,000 compounds, 4.7% hits; AID 743279; in the data active means activity change below about -50%; inconclusive means mostly about -30% to -49%
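THP-1 cells pretreated 1 hr with compounds (up to 57.5 uM final), then stimulated with LPS (250 ng/mL final) plus ATP (1.25 mM final); secreted IL-1B measured by AlphaLISA after 16 hr, decreased signal indicating inhibition.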
TDP1 block: TDP1 (human) enzyme inhibition | Q9NUW8 | recombinant TDP1, AlphaScreen DNA substrate cleavage | Potency, µM (highest dose often 130 µM), for the others: at the highest dose activity change, negative = inhibition, most hits filed as inhibitors | 350,000 compounds, 0.28% hits | AID 485290; further: potency means the concentration at half of the fitted maximal effect; nearly all actives have a fitted effect of over 40% in size
Target sequence (Q9NUW8 whole entry, looked up): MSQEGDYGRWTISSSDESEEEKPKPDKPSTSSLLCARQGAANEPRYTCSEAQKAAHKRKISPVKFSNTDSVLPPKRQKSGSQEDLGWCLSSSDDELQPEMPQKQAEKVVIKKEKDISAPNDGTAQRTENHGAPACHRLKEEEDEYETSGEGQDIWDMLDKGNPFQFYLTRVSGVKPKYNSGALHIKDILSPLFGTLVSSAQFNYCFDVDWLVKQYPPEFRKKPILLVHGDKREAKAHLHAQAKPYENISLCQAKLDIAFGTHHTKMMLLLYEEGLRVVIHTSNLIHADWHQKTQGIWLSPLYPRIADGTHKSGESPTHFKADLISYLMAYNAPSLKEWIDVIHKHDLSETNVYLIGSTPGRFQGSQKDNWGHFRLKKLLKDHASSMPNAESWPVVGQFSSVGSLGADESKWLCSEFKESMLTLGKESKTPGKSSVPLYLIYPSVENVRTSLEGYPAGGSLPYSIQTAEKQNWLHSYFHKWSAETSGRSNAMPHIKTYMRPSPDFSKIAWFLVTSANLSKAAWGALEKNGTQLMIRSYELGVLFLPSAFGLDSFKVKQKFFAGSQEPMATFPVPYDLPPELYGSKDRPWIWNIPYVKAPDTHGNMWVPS
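Signal: AlphaScreen proximity between streptavidin donor and anti-FITC acceptor beads on intact substrate. Reaction: Tdp1 1 nM, substrate 15 nM final, 5 min RT after 15 min compound preincubation.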
Giardia killer: Giardia lamblia killing; Giardia lamblia trophozoite viability; activity change, % at 7.66 µM, hits read low; 340,000 compounds, 0.15% hits; AID 540267; in the data active means activity change below about -80%; inconclusive means between about -30% and that limit;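 further: parasites exposed to compound for two days anaerobically before the ATP read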
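Giardia lamblia trophozoites (100 cells/well) were incubated with compounds for 48 h at 37 deg C under anaerobic conditions. Viability was read as ATP content by one-step luminescence after 15-30 min at room temperature.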
ELG1 DNA repair: blocks ELG1-dependent DNA repair in HEK293T cells. 330,000 compounds, 2.3% hits. Potency, µM (doses to about 46.1 µM), for the others: at the top dose activity change, negative = inhibition, most hits filed as inhibitors. AID 504467. HEK293T ELG1-luciferase reporter, luminescence, 16 h; DNA damage induced by 5-fluorouridine; further: potency means the concentration at half of the fitted maximal effect; nearly all actives have a fitted effect of over 55% in size
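Luminescence from the luciferase reporter, measured 30 min after ONE-Glo reagent at room temperature, was the read-out. Beforehand, 2,000 cells per well were exposed for 16 hr at 37 °C to 5-fluorouridine together with compound or vehicle.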
The depositor's hits bear a star; ? = inconclusive; . = not tested or not shown; [ ] = dose if it differs, or a comment. Unless noted, the call rests on the fitted dose curve; in most records, active means well fitted curve in the direction sought with a large enough effect; inconclusive means small, poorly fitted or top-dose-only effect, or another doubt; inactive means no such curve, though single readings can be large; an effect the other way counts as inactive or inconclusive. On the % scale 0 is the no-effect control and ±100 the full control effect.

SMILES	TDP1 cell CPT	TDP1 cell noCPT	IL-1B inflam inh	TDP1 block	Giardia killer	ELG1 DNA repair
Cc1cc(C=C2C(=O)NC(=O)NC2=O)c(C)n1-c1ccc2c(c1)OCO2	-17.7%	-3.2%	0.1	0.0%	2.8	15.0%
O=C(Cl)OCc1ccccc1	.	.	.	8.7%	.	.
CC/C(=N\NC(N)=O)c1c(O)[nH]c(=O)[nH]c1=O	-6.4%	-7.8%	0.8	2.6%	-1.7	-1.4%
CCCCCCn1c(O)c(C=NC2CCN(Cc3ccccc3)CC2)c(=O)[nH]c1=O	20.6µM*	10.3µM*	-27.6	1.1%	6.4	20.6µM*
Cc1ccc(C)c(S(=O)(=O)Nc2ccc3c(c2)CCCN3C(=O)c2cccs2)c1	16.4µM*	18.4µM*	.	1.2%	.	.
Cc1ccc(Cl)c(O)c1	-13.0%	-4.2%	.	4.3%	.	.
CC1(C)CC(=O)C2=C(C1)OC(N)=C([N+](=O)[O-])C2c1ccc(C#N)s1 (stereo not given)	20.6µM*	?	?	-6.0%	0.7	4.1%
CC(C)c1ccc(CNC(=O)c2ccc(N3CCCC3)c(NC(=O)NCc3ccccc3)c2)cc1	14.6µM*	23.1µM*	.	1.2%	.	.
CCC1C(c2ccccc2)NC(c2ccccc2)CC1(O)c1ccc(F)cc1 (stereo not given)	?	23.1µM*	-16.3	.	-4.7	-10.7%
O=C1NCN(c2ccccc2)C12CCN(C(c1ccccc1OC(F)(F)F)c1nnnn1Cc1ccccc1)CC2 (stereo not given)	?	-85.9%	0.0	.	.	.
Cc1cccc(NC(=O)CSc2nc3ccccc3c(=O)n2C)c1C	8.2µM*	4.11µM*	-10.0	.	.	.
CCN(CC)CCCOC(=O)C(OC(C)C)(c1ccccc1)c1ccccc1	23.1µM*	18.4µM*	-56.3*	-2.5%	-20.2	-13.9%
CC1CCCC(C)N1c1nnc(NC(=O)Cn2c(=O)oc3ccccc32)s1 (stereo not given)	-20.2%	13µM*	11.4	1.1%	-4.7	6.2%
C[n+]1c(-c2ccccc2)c2cc(N)ccc2c2ccc(N)cc21	0.517µM*	0.164µM*	0.0	.	10.2	?
OC[C@@H](O)[C@H]1O[C@@H]2O[C@@H](C(Cl)(Cl)Cl)O[C@@H]2[C@H]1O	0.5%	-22.8%	.	.	.	.
Cc1ccc2oc(-c3ccc(Cl)cc3)c(O)c(=O)c2c1	20.6µM*	16.4µM*	.	0.0%	.	.
O=[N+]([O-])c1cc(-c2ccc([As](=O)(O)O)cc2)ccc1[As](=O)(O)O	.	.	.	35.5µM*	.	-0.1%
CC1(C)C(=O)[C@@H]2OC2[C@@]2(C)C1CC(O)[C@]1(C)C2CC[C@@]2(C)C(c3ccoc3)OC(=O)C3OC312 (stereo not given in full)	-26.3%	?	.	7.2%	.	.
COc1ccc(Nc2nc(NC(C)C)nc3ccsc23)cc1OC	18.4µM*	18.4µM*	-89.1*	.	.	.
CCN(CC(=O)Nc1ccccc1C(F)(F)F)C(=O)CCSc1ccc(F)cc1	-23.9%	?	-13.9	.	6.3	-13.4%
COc1ccccc1NC(=O)N(Cc1ccc2c(c1)OCO2)C1CCN(Cc2ccccc2)CC1	4.61µM*	5.17µM*	.	1.2%	.	.
COc1ccc(C(C)=O)cc1CN1CC=C(c2ccccc2)CC1	?	?	21.0	7.5%	9.8	0.8%
O=C(Nc1ccc(Oc2ccc(Cl)cc2)c(Cl)c1)c1cc(I)cc(I)c1O	?	?	12.5	12.6%	9.7	6.0%
C[C@H]1[C@H](OC(=O)CCC(=O)NCc2ccc(C(=O)O)cc2)O[C@@H]2O[C@@]3(C)CC[C@H]4[C@H](C)CC[C@@H]1C24OO3	0.259µM*	0.0259µM*	-8.0	.	-8.2	?
CCOC(C(=O)OCCCN(CC)CC)(c1ccccc1)c1ccccc1	-18.3%	?	?	-3.8%	2.3	3.3%
SMILES	TDP1 cell CPT	TDP1 cell noCPT	IL-1B inflam inh	TDP1 block	Giardia killer	ELG1 DNA repair
COc1ccccc1N1CCN(Cc2c[nH]c3ccccc23)CC1	4.11µM*	5.8µM*	.	2.7%	?	?
COc1ccc(N2C(=O)NC(=O)/C(=C\c3ccccc3[N+](=O)[O-])C2=O)cc1	-19.5%	-10.6%	5.6	-6.0%	-0.7	6.9%
CN(C)C1C(=O)C(C(N)=O)=C(O)C2(O)C(=O)C3=C(O)c4c(O)cccc4C(C)(O)C3CC12 (stereo not given)	-27.0%	-18.6%	-17.2	.	2.6	-2.7%
COC(=O)C1=C(C)NC(C)=C(C(=O)NCCCN2CCC(c3ccccc3)(c3ccccc3)CC2)C1c1ccc([N+](=O)[O-])cc1 (stereo not given)	.	.	.	18.7%	.	.
COc1cc(C2c3cc4c(cc3CC3COC(=O)C32)OCO4)cc(OC)c1O (stereo not given)	0.0517µM*	0.291µM*	26.0	.	1.4	.
COc1cccc(CN2CCN(C(=O)Cc3ccccc3OC)CC2)c1	0.4%	-28.0%	-7.0	3.2%	-12.0	-4.6%
C[C@]12CC[C@H]3[C@@H](CC=C4C[C@@H](O)CC[C@@]43C)[C@@H]1CC[C@@H]2O	-3.2%	-23.5%	.	.	.	.
CC(C)(C)C(O)C(Oc1ccc(-c2ccccc2)cc1)n1cncn1 (stereo not given)	.	.	.	23.3%	.	.
CCc1ccc(N2C(=O)NC(=O)/C(=C\C=C\c3ccco3)C2=O)cc1	3.66µM*	3.26µM*	-96.0*	-1.2%	5.9	?
Clc1ccc2ccccc2c1	.	.	.	2.0%	.	.
N#CSCC(=O)N1c2ccccc2CCc2ccccc21	5.8µM*	7.31µM*	-51.2*	5.4%	9.3	?
COc1ccc(CNCCc2cccc(F)c2)c2ccccc12	.	.	.	5.4%	.	-11.0%
CC(Cc1ccccc1)NC(=O)C(c1ccc(N)cc1)c1ccc(N)cc1 (stereo not given)	11.6µM*	?	0.0	.	-5.6	-1.1%
CN(C)C(=O)Oc1ccc(OC(=O)N(C)C)cc1	-9.3%	-25.6%	-1.3	2.0%	-16.8	?
NCC(CS(=O)(=O)O)c1ccc(Cl)cc1 (stereo not given)	3.0%	-21.1%	.	-8.5%	.	.
C[C@@]12CC[C@@H]3c4ccc(O)cc4C[C@H](CCCCCCCCCS(=O)CCCC(F)(F)C(F)(F)F)[C@H]3[C@@H]1CC[C@@H]2O (stereo not given in full)	-57.6%	11.9µM*	.	12.8%[56.1 µM]	.	.
N#Cc1ccccc1NC(=O)c1cccn(Cc2ccccc2)c1=O	18.4µM*	14.6µM*	.	-10.4%	.	.
COc1cc(CC(C)N)cc(OC)c1OC (stereo not given)	3.5%[92.5 µM]	-6.3%[92.5 µM]	.	.	.	.
O=C(c1cc(C(=O)NCc2ccccc2)c(=O)n(Cc2ccccc2)c1)c1cc(Cl)ccc1O	7.31µM*	8.2µM*	-2.6	2.7%	6.1	?
CC(C)C[C@@H](CN(N=O)[C@@H](Cc1ccccc1)CN(C)N=O)N(CCc1ccccc1)N=O	?	?	2.2	1.3%	-18.5	-4.2%
O=C(CN1CCOCC1)c1ccc2ccccc2c1	-0.7%	-10.6%	.	.	.	.
Nc1c(Br)cc([N+](=O)[O-])cc1[N+](=O)[O-]	-7.6%	-25.0%	1.5	2.3%	37.5	8.4%
